# Results as given in PMC7862700, “An all-to-all approach to the identification of sequence-specific readers for epigenetic DNA modifications on cytosine”.
# Experiments:
# Assay in all cases: DAPPL (digital affinity profiling via proximity ligation, sequencing); 10 mM Tris-HCl pH 7.5, 50 mM NaCl, 1 mM DTT, 4% glycerol, room temperature, 30 min; GST-TFs on glutathione beads, 16-mer random dsDNA library, 0.1% formaldehyde crosslink after washing; high values mean tight binding
# Details in all cases: protein: recombinant; tags: N-terminal GST; dsDNA, one strand shown
# ELK1 = target: T1, ELK1 (Homo sapiens, UniProt P19419 1-428)
# T1 sequence: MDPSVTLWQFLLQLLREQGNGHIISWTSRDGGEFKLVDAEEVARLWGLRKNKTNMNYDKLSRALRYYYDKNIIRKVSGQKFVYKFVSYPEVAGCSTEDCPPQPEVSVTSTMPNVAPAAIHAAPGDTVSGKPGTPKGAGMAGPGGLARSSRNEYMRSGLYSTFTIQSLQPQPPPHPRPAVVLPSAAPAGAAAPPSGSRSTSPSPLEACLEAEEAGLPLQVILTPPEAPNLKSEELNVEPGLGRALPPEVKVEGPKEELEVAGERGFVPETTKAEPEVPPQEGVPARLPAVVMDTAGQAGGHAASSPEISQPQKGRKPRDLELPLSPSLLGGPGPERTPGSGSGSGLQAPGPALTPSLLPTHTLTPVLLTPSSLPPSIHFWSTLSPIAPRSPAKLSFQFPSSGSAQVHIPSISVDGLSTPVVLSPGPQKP
# Method in brief: (§1)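 Sequencing on an Illumina NextSeq500 followed washing, crosslinking with 0.1% formaldehyde, proximity ligation (BsaI/T4 ligase, 1 h, 37 °C) and PCR amplification of pools that had been incubated for 30 min at room temperature with 200 nmole of a random double-stranded 16-mer DNA library in Tris/NaCl/DTT/glycerol buffer. Each pool held DNA-barcoded human transcription factors, expressed in yeast as GST fusions and captured on glutathione beads, plus a tag-only sample. Binding signal is a hexamer's read frequency for a factor divided by its frequency in the tag-only sample.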
# ERG = target: T2, ERG (Homo sapiens, UniProt P11308 1-479)
# T2 sequence: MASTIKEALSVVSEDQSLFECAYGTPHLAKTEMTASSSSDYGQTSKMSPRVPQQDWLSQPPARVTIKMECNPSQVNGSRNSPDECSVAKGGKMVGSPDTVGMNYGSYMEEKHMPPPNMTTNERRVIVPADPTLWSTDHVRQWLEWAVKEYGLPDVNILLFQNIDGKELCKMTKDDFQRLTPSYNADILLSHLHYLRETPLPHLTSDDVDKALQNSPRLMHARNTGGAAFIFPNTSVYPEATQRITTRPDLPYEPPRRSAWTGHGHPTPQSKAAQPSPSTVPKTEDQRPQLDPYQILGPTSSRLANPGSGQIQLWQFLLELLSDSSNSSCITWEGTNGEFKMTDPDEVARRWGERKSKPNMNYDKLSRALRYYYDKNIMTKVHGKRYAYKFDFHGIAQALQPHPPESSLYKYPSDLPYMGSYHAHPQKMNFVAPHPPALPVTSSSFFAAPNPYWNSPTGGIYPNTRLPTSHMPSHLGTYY
# Method in brief: as §1
# ELF1 = ELF1 (Homo sapiens, UniProt P32519 1-619)
# Method in brief: as §1
# SPIB = SPIB (Homo sapiens, UniProt Q01892 1-262)
# Method in brief: as §1
# ETV5 = ETV5 (Homo sapiens, UniProt P41161 1-510)
# Method in brief: as §1
# ELK4 = target: T3, ELK4 (Homo sapiens, UniProt P28324-2 1-405)
# T3 sequence: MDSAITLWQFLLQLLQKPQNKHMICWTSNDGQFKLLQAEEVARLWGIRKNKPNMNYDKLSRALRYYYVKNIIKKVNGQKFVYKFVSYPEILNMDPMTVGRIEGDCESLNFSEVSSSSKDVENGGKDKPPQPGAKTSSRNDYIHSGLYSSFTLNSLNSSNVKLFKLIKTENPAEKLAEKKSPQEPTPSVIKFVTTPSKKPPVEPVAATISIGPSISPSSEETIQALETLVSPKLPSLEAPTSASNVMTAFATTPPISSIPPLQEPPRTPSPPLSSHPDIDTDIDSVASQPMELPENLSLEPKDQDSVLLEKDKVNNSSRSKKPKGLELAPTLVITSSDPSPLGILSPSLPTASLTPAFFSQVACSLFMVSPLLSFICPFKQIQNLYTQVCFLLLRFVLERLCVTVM
# Method in brief: as §1
# ETV1 = ETV1 (Homo sapiens, UniProt P50549 1-477)
# Method in brief: as §1
# ERF = target: T4, ERF (Homo sapiens, UniProt P50548 1-548)
# T4 sequence: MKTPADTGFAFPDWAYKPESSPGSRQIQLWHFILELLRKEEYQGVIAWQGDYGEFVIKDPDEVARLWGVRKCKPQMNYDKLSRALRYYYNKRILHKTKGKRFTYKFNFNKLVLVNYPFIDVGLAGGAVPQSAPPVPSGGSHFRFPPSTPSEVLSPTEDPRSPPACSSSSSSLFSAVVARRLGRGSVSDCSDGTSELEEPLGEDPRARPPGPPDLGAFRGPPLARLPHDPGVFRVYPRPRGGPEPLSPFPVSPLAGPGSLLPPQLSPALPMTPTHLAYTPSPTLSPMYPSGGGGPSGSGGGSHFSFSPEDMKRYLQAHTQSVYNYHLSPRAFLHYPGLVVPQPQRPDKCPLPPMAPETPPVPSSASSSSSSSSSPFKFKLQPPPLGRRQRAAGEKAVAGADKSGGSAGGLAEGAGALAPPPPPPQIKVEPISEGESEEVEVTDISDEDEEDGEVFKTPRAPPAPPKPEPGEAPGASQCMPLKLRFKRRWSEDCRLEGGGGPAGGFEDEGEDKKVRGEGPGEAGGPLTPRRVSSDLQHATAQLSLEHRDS
# Method in brief: as §1
# ETV3L = target: T5, ETV3L (Homo sapiens, UniProt Q6ZN32 1-361)
# T5 sequence: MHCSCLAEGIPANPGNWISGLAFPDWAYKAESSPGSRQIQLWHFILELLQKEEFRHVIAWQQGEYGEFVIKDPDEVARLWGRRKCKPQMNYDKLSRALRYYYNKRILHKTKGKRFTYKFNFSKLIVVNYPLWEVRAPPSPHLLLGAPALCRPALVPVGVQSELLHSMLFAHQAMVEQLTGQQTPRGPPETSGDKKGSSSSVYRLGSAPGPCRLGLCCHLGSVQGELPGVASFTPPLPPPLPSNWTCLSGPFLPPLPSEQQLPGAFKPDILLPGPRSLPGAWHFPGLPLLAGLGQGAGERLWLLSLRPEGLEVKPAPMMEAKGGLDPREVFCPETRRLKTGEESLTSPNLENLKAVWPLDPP
# Method in brief: as §1
# ETV7 = target: T6, ETV7 (Homo sapiens, UniProt Q9Y603 1-341)
# T6 sequence: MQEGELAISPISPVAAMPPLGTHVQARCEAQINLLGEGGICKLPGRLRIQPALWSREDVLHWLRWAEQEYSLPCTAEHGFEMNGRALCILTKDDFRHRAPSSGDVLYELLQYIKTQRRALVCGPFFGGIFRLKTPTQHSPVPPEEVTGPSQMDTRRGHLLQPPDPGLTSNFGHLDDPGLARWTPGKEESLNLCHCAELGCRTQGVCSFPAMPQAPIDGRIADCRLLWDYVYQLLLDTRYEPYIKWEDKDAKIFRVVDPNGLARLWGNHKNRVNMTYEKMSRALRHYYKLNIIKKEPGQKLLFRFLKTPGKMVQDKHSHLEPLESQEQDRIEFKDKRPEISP
# Method in brief: as §1
# GABPA = target: T7, GABPA (Homo sapiens, UniProt Q06546 1-454)
# T7 sequence: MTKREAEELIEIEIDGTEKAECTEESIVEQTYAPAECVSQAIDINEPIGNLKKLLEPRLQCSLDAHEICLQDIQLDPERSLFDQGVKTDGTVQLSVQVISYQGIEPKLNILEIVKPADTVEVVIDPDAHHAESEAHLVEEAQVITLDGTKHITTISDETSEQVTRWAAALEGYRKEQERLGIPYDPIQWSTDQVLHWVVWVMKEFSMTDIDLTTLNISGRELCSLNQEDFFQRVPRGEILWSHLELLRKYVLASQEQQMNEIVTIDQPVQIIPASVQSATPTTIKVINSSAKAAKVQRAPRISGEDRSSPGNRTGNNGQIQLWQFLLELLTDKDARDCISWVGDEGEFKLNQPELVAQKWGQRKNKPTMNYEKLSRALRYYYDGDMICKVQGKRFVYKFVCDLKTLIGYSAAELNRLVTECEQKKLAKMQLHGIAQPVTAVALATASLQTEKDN
# Method in brief: as §1
# EHF = target: T8, EHF (Homo sapiens, UniProt Q9NZC4 1-300)
# T8 sequence: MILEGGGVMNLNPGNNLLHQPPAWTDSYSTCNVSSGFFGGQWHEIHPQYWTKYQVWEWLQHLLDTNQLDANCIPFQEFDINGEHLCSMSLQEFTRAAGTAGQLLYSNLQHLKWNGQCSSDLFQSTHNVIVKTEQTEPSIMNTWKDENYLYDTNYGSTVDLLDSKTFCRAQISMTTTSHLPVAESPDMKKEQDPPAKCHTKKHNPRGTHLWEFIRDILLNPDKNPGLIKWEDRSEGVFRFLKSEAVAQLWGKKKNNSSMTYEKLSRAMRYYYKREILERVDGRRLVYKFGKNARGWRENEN
# Method in brief: as §1
# FEV = target: T9, FEV (Homo sapiens, UniProt Q99581 1-238)
# T9 sequence: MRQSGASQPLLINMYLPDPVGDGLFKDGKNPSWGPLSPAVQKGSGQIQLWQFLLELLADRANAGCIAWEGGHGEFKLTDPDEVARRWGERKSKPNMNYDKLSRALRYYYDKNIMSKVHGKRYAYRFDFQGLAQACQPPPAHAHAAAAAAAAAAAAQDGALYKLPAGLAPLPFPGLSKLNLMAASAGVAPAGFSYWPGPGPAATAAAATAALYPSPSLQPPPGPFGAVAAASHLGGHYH
# Method in brief: as §1
# ELF4 = ELF4 (Homo sapiens, UniProt Q99607 1-663)
# Method in brief: as §1
# ETV2 = target: T10, ETV2 (Homo sapiens, UniProt O00321 1-342)
# T10 sequence: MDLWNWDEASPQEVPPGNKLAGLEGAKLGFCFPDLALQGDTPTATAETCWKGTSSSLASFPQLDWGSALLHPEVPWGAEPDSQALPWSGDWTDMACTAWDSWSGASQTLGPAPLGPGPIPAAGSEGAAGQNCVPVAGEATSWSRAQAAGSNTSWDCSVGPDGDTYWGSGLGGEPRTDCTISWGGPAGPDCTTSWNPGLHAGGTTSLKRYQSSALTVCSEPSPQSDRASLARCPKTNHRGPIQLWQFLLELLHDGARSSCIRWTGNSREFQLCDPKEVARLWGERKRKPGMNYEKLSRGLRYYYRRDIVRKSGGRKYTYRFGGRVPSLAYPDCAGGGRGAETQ
# Method in brief: as §1
# ELF3 = target: T11, ELF3 (Homo sapiens, UniProt P78545 1-371)
# T11 sequence: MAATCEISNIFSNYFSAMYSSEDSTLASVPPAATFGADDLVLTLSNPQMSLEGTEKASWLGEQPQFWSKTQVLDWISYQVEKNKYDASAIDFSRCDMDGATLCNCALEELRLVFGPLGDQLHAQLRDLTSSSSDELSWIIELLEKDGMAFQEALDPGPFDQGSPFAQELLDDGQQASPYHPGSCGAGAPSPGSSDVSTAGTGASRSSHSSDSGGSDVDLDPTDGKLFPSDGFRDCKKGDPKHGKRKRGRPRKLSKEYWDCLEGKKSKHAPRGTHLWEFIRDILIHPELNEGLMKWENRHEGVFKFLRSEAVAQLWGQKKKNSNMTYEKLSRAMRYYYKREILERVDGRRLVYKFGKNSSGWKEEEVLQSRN
# Method in brief: as §1
# SPDEF = target: T12, SPDEF (Homo sapiens, UniProt O95238 1-335)
# T12 sequence: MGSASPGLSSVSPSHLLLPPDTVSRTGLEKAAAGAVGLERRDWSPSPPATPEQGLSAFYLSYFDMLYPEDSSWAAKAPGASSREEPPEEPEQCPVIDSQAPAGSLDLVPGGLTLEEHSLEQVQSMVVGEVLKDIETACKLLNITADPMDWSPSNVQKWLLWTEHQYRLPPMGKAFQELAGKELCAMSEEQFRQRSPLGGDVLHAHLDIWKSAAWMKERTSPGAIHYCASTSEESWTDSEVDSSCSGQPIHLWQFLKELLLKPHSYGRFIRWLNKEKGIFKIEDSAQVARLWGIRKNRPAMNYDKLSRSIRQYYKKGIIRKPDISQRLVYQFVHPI
# Method in brief: as §1
# Chain of SPIB (Q01892 whole entry): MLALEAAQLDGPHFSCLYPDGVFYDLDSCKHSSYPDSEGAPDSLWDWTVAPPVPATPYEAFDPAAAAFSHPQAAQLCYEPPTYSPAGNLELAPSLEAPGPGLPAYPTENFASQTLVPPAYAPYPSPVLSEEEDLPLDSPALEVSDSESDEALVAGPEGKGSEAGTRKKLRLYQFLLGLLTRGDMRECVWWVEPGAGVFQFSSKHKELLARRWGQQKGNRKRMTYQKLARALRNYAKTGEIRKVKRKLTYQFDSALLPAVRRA
# Chain of ETV1 (P50549 whole entry): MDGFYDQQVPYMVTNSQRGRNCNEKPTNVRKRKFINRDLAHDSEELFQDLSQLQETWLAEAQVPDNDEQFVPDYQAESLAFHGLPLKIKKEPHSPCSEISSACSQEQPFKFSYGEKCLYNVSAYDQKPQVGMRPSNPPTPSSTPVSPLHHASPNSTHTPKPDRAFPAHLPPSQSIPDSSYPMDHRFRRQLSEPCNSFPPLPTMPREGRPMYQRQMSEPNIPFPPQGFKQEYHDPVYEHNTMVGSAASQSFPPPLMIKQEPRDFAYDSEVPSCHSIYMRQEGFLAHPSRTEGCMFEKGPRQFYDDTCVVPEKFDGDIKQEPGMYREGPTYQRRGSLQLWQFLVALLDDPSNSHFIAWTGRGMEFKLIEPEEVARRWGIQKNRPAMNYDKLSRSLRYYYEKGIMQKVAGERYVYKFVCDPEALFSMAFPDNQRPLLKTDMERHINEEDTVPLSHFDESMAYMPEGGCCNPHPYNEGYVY
# Chain of ETV5 (P41161 whole entry): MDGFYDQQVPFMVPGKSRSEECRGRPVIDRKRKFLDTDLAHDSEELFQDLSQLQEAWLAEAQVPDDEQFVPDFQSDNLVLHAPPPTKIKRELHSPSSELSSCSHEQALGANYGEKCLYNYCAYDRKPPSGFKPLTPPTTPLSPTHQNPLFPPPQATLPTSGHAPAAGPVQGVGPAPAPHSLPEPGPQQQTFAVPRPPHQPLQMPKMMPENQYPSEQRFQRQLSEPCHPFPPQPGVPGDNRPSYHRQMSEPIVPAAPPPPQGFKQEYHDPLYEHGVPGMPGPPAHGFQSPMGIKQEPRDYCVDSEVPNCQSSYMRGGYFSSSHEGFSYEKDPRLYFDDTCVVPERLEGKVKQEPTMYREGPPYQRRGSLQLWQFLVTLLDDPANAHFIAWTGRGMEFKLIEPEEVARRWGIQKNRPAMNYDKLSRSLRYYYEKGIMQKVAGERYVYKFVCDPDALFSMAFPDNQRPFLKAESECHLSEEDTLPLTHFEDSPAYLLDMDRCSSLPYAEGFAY
# Chain of ELF1 (P32519 whole entry): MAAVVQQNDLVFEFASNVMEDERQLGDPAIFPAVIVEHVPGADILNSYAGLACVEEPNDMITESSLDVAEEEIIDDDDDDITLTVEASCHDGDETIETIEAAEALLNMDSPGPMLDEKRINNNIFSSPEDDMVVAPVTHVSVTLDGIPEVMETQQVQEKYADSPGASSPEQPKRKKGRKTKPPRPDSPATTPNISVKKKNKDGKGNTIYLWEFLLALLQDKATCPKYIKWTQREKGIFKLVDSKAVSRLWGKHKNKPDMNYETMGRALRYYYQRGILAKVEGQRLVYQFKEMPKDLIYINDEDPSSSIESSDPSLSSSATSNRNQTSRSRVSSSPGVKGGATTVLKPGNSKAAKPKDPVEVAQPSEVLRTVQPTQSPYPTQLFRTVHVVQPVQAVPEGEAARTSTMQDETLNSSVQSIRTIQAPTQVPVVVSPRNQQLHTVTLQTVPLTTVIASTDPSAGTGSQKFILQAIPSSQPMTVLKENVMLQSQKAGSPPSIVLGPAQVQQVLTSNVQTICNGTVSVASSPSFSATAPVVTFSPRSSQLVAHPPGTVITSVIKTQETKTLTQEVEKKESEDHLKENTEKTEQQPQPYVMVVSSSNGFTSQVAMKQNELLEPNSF
# Chain of ELF4 (Q99607 whole entry): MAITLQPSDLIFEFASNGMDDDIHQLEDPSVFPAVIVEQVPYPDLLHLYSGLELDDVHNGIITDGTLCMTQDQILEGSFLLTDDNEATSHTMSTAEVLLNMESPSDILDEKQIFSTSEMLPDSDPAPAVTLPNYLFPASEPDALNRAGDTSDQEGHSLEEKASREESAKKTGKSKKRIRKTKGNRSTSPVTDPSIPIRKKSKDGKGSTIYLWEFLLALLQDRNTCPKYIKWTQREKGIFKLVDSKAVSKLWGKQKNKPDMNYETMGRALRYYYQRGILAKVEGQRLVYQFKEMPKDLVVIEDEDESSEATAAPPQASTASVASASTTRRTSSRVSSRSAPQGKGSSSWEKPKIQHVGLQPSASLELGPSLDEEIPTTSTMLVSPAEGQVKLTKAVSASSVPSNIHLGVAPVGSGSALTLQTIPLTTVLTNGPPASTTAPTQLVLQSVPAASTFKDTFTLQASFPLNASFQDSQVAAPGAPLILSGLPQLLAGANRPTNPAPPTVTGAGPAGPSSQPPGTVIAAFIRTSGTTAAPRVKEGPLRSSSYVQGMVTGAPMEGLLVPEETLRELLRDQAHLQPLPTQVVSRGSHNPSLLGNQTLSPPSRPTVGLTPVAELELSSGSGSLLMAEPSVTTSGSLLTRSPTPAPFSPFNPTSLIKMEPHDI
Sequence,binding signal (ELK1),binding signal (ERG),binding signal (ELF1),binding signal (SPIB),binding signal (ETV5),binding signal (ELK4),binding signal (ETV1),binding signal (ERF),binding signal (ETV3L),binding signal (ETV7),binding signal (GABPA),binding signal (EHF),binding signal (FEV),binding signal (ELF4),binding signal (ETV2),binding signal (ELF3),binding signal (SPDEF)
GGTGGT,"1.03 fold enrichment (6-mer frequency, TF over GST control)","1.12 fold enrichment (6-mer frequency, TF over GST control)","1.01 fold enrichment (6-mer frequency, TF over GST control)","1.02 fold enrichment (6-mer frequency, TF over GST control)","1.04 fold enrichment (6-mer frequency, TF over GST control)","1.08 fold enrichment (6-mer frequency, TF over GST control)","1 fold enrichment (6-mer frequency, TF over GST control)","1.07 fold enrichment (6-mer frequency, TF over GST control)","1.05 fold enrichment (6-mer frequency, TF over GST control)","1 fold enrichment (6-mer frequency, TF over GST control)",–,–,–,–,–,–,–
GGTCAC,"1.02 fold enrichment (6-mer frequency, TF over GST control)","1.01 fold enrichment (6-mer frequency, TF over GST control)",–,"1.02 fold enrichment (6-mer frequency, TF over GST control)","1 fold enrichment (6-mer frequency, TF over GST control)",–,"1.02 fold enrichment (6-mer frequency, TF over GST control)",–,–,–,"1.06 fold enrichment (6-mer frequency, TF over GST control)","1.04 fold enrichment (6-mer frequency, TF over GST control)","1.04 fold enrichment (6-mer frequency, TF over GST control)","1.03 fold enrichment (6-mer frequency, TF over GST control)","1.15 fold enrichment (6-mer frequency, TF over GST control)","1.05 fold enrichment (6-mer frequency, TF over GST control)","1.05 fold enrichment (6-mer frequency, TF over GST control)"
